Hit rate of the full screen: of about 16,000 compounds, about 5,800 (36%) were called active. About 23% were inconclusive and are not listed. The list shows a part of the results. Unmarked numbers belong to inactive results. Calls follow the shape of the dose curve; as a rule, active = well fitted curve in the direction sought with a large enough effect; inconclusive = small, poorly fitted or top-dose-only effect, or effect the other way; inactive = no such curve, though single readings can be large or run the other way.

The results in this text go back to PubChem BioAssay AID1851 (National Center for Advancing Translational Sciences (NCATS), 2009).
% is scaled to controls: 0 for no effect and ±100 for the full control effect.

For the test, the target named is Cytochrome P450 2C19 (Homo sapiens) (UniProt P33261). The test is described as follows: Cytochrome panel assay with activity outcomes. Conditions: recombinant CYP, pro-luciferin dealkylation, luminescence, p450-cyp2c19; series mostly up to 57.1 µM.
Cytochrome P450 2C19 (Homo sapiens), sequence (P33261 whole entry, looked up): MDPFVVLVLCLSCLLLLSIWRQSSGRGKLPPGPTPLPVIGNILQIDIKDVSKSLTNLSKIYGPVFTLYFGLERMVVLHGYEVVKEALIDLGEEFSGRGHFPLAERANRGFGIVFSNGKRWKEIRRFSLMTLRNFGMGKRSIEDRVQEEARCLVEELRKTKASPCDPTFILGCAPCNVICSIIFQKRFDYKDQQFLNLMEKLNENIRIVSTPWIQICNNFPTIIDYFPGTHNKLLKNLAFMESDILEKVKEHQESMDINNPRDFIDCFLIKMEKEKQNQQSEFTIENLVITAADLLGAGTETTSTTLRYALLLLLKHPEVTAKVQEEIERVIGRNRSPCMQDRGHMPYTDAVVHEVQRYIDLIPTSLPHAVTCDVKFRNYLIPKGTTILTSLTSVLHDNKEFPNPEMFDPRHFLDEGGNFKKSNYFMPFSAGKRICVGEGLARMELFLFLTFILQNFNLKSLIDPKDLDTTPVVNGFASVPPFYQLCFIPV
With `Cc1cccc(NC(=S)c2nc3ccccc3s2)c1`, the AC50 was 5.62 µM (active).
Same read-out and setting: under `CCOc1cc(/C=N/n2cnnc2)c(Br)cc1O` stands 10 µM (active); under `COc1cc(N)c(Cl)cc1C(=O)CCC1CCN(CCNS(C)(=O)=O)CC1`, 10 µM (active).
Still for that read-out and setting: for `Cc1ccc(C2C(=O)N(C3CCCC3)CC(=O)N2CC2COc3ccccc3O2)cc1` (stereo not given) the value was 6.31 µM (active); for `COc1ccc(C(=O)COC(=O)c2ccc(NC(=O)c3ccccc3)cc2)cc1`, “inactive”.
Take `COCCNc1nc(-c2ccccc2OC)nc2ccccc12`: the AC50 entry was “inactive”.
Still for that read-out and setting: for `Cc1ccc(OCC(=O)Nn2cnc3ccccc32)cc1` the value was 20 µM (active); for `O=C(CCl)Nc1ccc(Oc2cnc3ccccc3n2)cc1`, 5.01 µM (active).
`CCOC(=O)c1nc2sc(C)c(C)c2c(=O)[nH]1`: the AC50 is 10 µM (active).
For `CS(=O)(=O)Nc1cccc(-c2cncnc2NCc2cccnc2)c1`, the half-maximal activity concentration (AC50) was 3.16 µM (active).
Consider `O=C(O)/C=C\C(=O)Nc1ccc2c(c1)-c1ccccc1C2`, for which the activity, negative = inhibition is -24.1% [at 11.4 µM].
For `O=C(O)C1=CCNCC1`, the AC50 result was “inactive”.
As for `C=CC[C@@H]1C=C[C@H](O/N=C(\C)CCN2CCCCc3nc(C)c(C)cc32)[C@H](CO)O1`, the activity, negative = inhibition is 21.2% [at 11.4 µM].
In the case of `Cc1ccccc1C(=O)NC(C)c1ccc2c(c1)CCCC2` (stereo not given), the AC50 was 2.82 µM (active).
For `O=C1Nc2ccc(F)cc2C12SCCS2`, the AC50 is 11.2 µM (active).
The same measure, in the same setting: for `CCc1nn(C)c(-c2n[nH]c(=S)n2N)c1Cl` the value was “inactive”; for `O=c1c(-c2ccccc2)nc2cnc(N3CCOCC3)nc2n1C[C@H]1CCCO1`, “inactive”.
For the compound `COc1ncc2nc(-c3cn(C)c4ccccc34)c(=O)n(-c3ccccc3)c2n1`, the AC50 result was “inactive”.
As to `COCCNc1ccnc(-c2ccccc2C(F)(F)F)n1`, the AC50 was 10 µM (active).
For the compound `COc1ccccc1-c1cc(-n2ccnc2)ncn1`, the AC50 was 2 µM (active).
With `O=C(c1cc(C(F)(F)F)cc(C(F)(F)F)c1)N1CCC[C@@]2(CCN(c3ccccc3)C2)C1`, the AC50 entry is “inactive”.
As for `CC(C)[C@H](CO)Nc1nc(Nc2ccc(C(=O)O)c(Cl)c2)c2ncn(C(C)C)c2n1`, the AC50 entry was “inactive”.
For `O=C(O)[C@@H]1[C@@H](C(=O)NCc2cccnc2)[C@@H]2C=C[C@@H]1O2`, the activity, negative = inhibition is 6.83% [at 11.4 µM].
Take `O=C(Nc1ccccc1N1CCN(C(=O)c2ccccc2)CC1)c1cc(Br)ccc1Cl`: the AC50 was 3.16 µM (active).
Consider `COc1cccc(Cn2c(=O)c(-c3cn(C)c4ccccc34)nc3cncnc32)c1`, for which the AC50 result was “inactive”.
Regarding `C[C@@H](CCc1ccc(O)cc1)NCCc1ccc(O)c(O)c1`, the AC50 result was “inactive”.
For the compound `COc1ccccc1CNc1ccnc(-c2ccc3c(c2)OCO3)n1`, the AC50 was 3.16 µM (active).
With `COc1ccccc1CNCc1cccs1`, the AC50 was 8.91 µM (active).
Take `CCn1nccc1C(=O)Nc1nc2ccccc2n1CCN1CCCCC1`: the AC50 entry is “inactive”.
On to `CC(=O)NCCNc1ncncc1-c1ccccc1CN(C)C`, for which the AC50 result was “inactive”.
As for `Cc1c(NC(=O)/C=C/c2cn(-c3ccccc3)nc2-c2ccc(F)cc2)c(=O)n(-c2ccccc2)n1C`, the AC50 result was “inactive”.
In the case of `Cn1cnc([N+](=O)[O-])c1Sc1nc(N)nc2c1ncn2Cc1ccccc1`, the activity, negative = inhibition was 21.2% [at 11.4 µM].
Take `c1ccc([C@@H]2CN3CCSC3=N2)cc1`: the AC50 result is “inactive”.
Same read-out and setting: under `O=C(O)C1=CC(=C(c2ccc(O)c(C(=O)O)c2)c2ccc(O)c(C(=O)O)c2)C=CC1=O` stands 25.1 µM (active).
On to `Cc1ccccc1-c1cncnc1NCc1cccnc1`, for which the AC50 is 0.398 µM (active).
With `COc1ccc2[nH]cc(CCNc3ccnc(-c4ccc(N(C)C)cc4)n3)c2c1`, the AC50 is 6.31 µM (active).
For `CC(=O)N1CCC2(CCCN(Cc3ccccc3)C2)CC1`, the AC50 entry is “inactive”.
As for `O=C1NCC2=C1C(c1ccc(Br)cc1)Nc1ccccc1N2` (stereo not given), the AC50 was 8.91 µM (active).
For `O=C1CN=C(Nc2ccc(Cl)cc2)N1c1ccccc1`, the AC50 was 11.2 µM (active).
With `C(=N\Nc1nc(Nc2ccccc2)nc(N2CCOCC2)n1)/c1c[nH]c2ccccc12`, the AC50 was 8.91 µM (active).
Regarding `CC(C)CN1CCC2(CC1)CCN(C(=O)c1cccc(F)c1)CC2`, the AC50 result is “inactive”.
`Cc1ccc2cc(CCNC(=O)c3ccc(Br)o3)c(=O)[nH]c2c1`: the AC50 is 2.24 µM (active).
On to `c1ccc2cc(C3=NCCN3)ncc2c1`, for which the AC50 result was “inactive”.
`CCOC(=O)c1[nH]c2cc(OC)c(OC)cc2c1NC(=O)c1ccc2c(c1)OCO2`: the AC50 entry was “inactive”.
For `Cc1cc(C2C(C#N)=C(N)OC3=C2C(=O)CC(C)(C)C3)c(C)s1` (stereo not given), the AC50 is 4.47 µM (active).
As to `O=C(O)c1cc(=O)c2ccc(Cl)cc2[nH]1`, the AC50 result is “inactive”.
As for `Cc1cc(C)c2c(=O)[nH]c(SCC(=O)N(C)C)nc2n1`, the AC50 result is “inactive”.
The same measure, in the same setting: for `Fc1ccc(Nc2ccnc(-c3ccc4c(c3)OCO4)n2)cc1` the value was 2 µM (active).
Take `Cc1cc(C)nc(NC(=O)c2cccc([N+](=O)[O-])c2C)n1`: the AC50 result is “inactive”.
Still for that read-out and setting: for `Cc1nnc(-c2cnn(-c3ccccc3)c2N)n1Cc1ccccc1` the value was “inactive”.
Regarding `O=C(Nc1cccnc1)C1COc2ccccc2O1` (stereo not given), the half-maximal activity concentration (AC50) is 11.2 µM (active).
Turning to `CC12c3ccccc3C(c3ccccc31)C1C(=O)N(Cc3cccnc3)C(=O)C12` (stereo not given), the AC50 was 1.26 µM (active).
For `Cc1ccc(C)c(S(=O)(=O)NC(C)C(=O)Nc2ccc(-c3nc4ccccc4s3)cc2)c1` (stereo not given), the AC50 entry is “inactive”.
For the compound `CCCCCC1=C2CNC(Cc3ccccc3)(C(=O)OC)C=C2C(C)C1=O` (stereo not given), the AC50 is 6.31 µM (active).
As to `CCN1CCc2nc(N)oc2CC1`, the AC50 result was “inactive”.
On to `Cc1ccc(-c2n[nH]c(=S)n2/N=C/c2cccn2C)cc1`, for which the AC50 is 14.1 µM (active).
Turning to `Cn1cc(-c2nc3cnc(Oc4cccc(Cl)c4)nc3n(CCC#N)c2=O)c2ccccc21`, the AC50 entry was “inactive”.
Take `Cc1ccccc1-c1cncnc1Nc1ccc(F)cc1`: the AC50 is 5.01 µM (active).
As to `Oc1ccc(Cl)cc1Cc1cc(Cl)cc(Cc2cc(Cl)ccc2O)c1O`, the AC50 is 1.26 µM (active).
Consider `O=[N+]([O-])c1c(NCCO)cc(Sc2nc3ccccc3s2)c2nonc12`, for which the AC50 was 2.51 µM (active).
For `Cn1c(=O)c2[nH]c(CCCc3ccc([N+](=O)[O-])cc3)nc2n(C)c1=O`, the activity, negative = inhibition is 6.48% [at 11.4 µM].
For the compound `Cc1noc(C)c1-c1cncnc1NCc1ccccc1`, the AC50 entry is “inactive”.
The same measure, in the same setting: for `CCOC(=O)C1=C(CSc2nc(-c3ccccc3)ccc2C#N)OC(N)=C(C#N)C1c1ccc(OC)cc1` (stereo not given) the value was 2.82 µM (active).
On to `O=C(O)c1ccc(/C=N\N=C2c3ccccc3-c3ccccc32)cc1`, for which the activity, negative = inhibition was 19.5% [at 11.4 µM].
In the case of `Cc1ccccc1-c1nccc(NCc2cccs2)n1`, the AC50 was 3.98 µM (active).
